KCNK9 inh: human KCNK9 channel inhibition. Q9NPC2. HEK293 KCNK9, FluxOR thallium flux fluorescence; stronger effect = lower value. B-score at 10 µM. 310,000 tested, 1.2% active. AID 488922;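 active means ratio B-score over 3 SD below the library mean, with starting fluorescence within 5 SD of its mean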;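 further: negative B-score means less thallium flux so channel inhibition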
ANO1 block: blocks the mouse calcium-activated chloride channel TMEM16A. Q8BHY3. HEK293 TMEM16A/YFP iodide influx fluorescence, ionomycin. normalized B-score (activity score, 25-100; higher = stronger inhibition) at 10 µM. 310,000 tested, 1.2% active;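 active means ratio plate-corrected score three or more library SD toward inhibition, starting fluorescence score within five deviations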;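 further: score derived from kinetic fluorescence span divided by baseline fluorescence per well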
ANO1 activ: mouse TMEM16A channel activation, primary screen; Q8BHY3; HEK293 TMEM16A/YFP-H148Q/I152L, iodide quench fluorescence; stronger effect = lower value; B-score at 10 µM; 340,000 tested, 0.3% active;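 active means fluorescence-ratio B-score plate-corrected deviation score at least 3 library SD below zero, with starting fluorescence score within 5 deviations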;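 further: channel opened by trigger with iodide after compound preincubation; score built on the fluorescence ratio of max minus min over baseline; more negative score means more quench and so TMEM16A activation or potentiation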
KCNK3 inh: human KCNK3 channel inhibition, primary screen | O14649 | CHO-KCNK3 thallium flux, FluxOR fluorescence; stronger effect = lower value | B-score at 10 µM | 340,000 tested, 0.84% active | AID 602410;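 active means B-score under library mean minus 4 SD, starting fluorescence ratio at most library mean plus 5 SD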;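 further: more negative B-score means stronger inhibition of thallium flux through KCNK3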
Kir21 inh: blocks the mouse Kir2.1 inward-rectifier potassium channel; P35561; HEK293-Kir2.1, FluxOR thallium flux fluorescence; stronger effect = lower value; B-score at 10 µM; 310,000 tested, 0.85% active; AID 1672;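 active means fluorescence ratio B-score at or below minus 3 SD of library scores, with starting-brightness B-score within 2 SD, cut at about -4.2 in these data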;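 further: channel flux triggered by added potassium and thallium sulfate stimulus; B-score of peak minus minimum fluorescence over baseline after thallium stimulus; more negative B-score means stronger Kir2.1 block with less thallium influx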
Target sequence (P35561 whole entry, looked up): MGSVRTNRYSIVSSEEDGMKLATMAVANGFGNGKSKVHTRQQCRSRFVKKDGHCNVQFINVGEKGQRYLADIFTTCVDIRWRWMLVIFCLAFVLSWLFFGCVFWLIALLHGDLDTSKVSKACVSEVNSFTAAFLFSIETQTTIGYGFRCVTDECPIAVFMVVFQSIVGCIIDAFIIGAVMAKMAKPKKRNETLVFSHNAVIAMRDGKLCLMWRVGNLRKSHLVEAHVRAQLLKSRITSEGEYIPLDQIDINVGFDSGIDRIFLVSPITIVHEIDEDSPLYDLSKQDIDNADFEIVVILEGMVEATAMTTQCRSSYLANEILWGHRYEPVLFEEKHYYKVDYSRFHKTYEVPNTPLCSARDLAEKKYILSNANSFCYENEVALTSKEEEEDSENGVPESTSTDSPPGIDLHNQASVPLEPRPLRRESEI
KCNK3 confirm: human KCNK3 channel inhibition, confirmation assay; shares compounds with KCNK3 inh; CHO-KCNK3 thallium flux, FluxOR fluorescence; 0% buffer, 100% carvedilol maximal block; ratio percent of control, % at 10 µM; 2,400 tested, 99% active; AID 651638;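 active means ratio percent of control, averaged over triplicates, above buffer control mean plus 5 SD, cut at about 64% in these data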;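 further: ratio is the fluorescence rise from min to max over baseline after thallium stimulus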
KCNK3 noninduced: counter-screen for KCNK3 inhibitors: effect in non-induced cells. shares compounds with KCNK3 inh. non-induced KCNK3 parental cells, FluxOR thallium flux; stronger effect = lower value. thallium flux ratio (lower = more inhibition) at 10 µM. 2,400 tested, 40% active. AID 651747;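 active means thallium flux ratio, averaged over three wells, more than 5 SD below the buffer control mean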;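 further: host cells are CHO cells without KCNK3 induction; ratio is peak minus trough fluorescence over baseline then normalized to buffer controls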
The depositor's hits bear a star. Only some compounds are listed: those with a hit (about 3.5% of all), similar ones and a draw of the others.

How did CCc1cccc(NC(=O)c2cccc3c2C(=O)N(C2CCCCC2)C3)c1 do in these assays?
KCNK9 inh: inactive; ANO1 block: inactive; ANO1 activ: inactive; KCNK3 inh: -8.7*; Kir21 inh: -1.3; KCNK3 confirm: 78*; KCNK3 noninduced: inactive

How did O=C(CSc1ncnc2c1cnn2CCc1ccccc1)Nc1cccc(C(F)(F)F)c1 do in these assays?
KCNK9 inh: inactive; ANO1 block: inactive; ANO1 activ: inactive; KCNK3 inh: -8.9*; Kir21 inh: -0.06; KCNK3 confirm: 129*; KCNK3 noninduced: 0.11*

Results for COCCN(C(=O)COC(=O)/C=C/c1ccc2ccccc2n1)c1c(N)n(Cc2ccccc2)c(=O)[nH]c1=O ?
KCNK9 inh: inactive; ANO1 block: inactive; ANO1 activ: inactive; KCNK3 inh: -12*; Kir21 inh: -0.22; KCNK3 confirm: 55*; KCNK3 noninduced: inactive

Results for Cc1cc(C(=O)CN2C(=O)c3cccc(N)c3C2=O)c(C)n1Cc1cccs1 ?
KCNK9 inh: inactive; ANO1 block: inactive; ANO1 activ: inactive; KCNK3 inh: -11*; Kir21 inh: -2.1; KCNK3 confirm: 121*; KCNK3 noninduced: inactive

Results for CCOC(=O)c1sc2nc(CC(=O)OC)nc(N(C)CCc3ccccn3)c2c1C ?
KCNK9 inh: inactive; ANO1 block: inactive; ANO1 activ: inactive; KCNK3 inh: -10*; Kir21 inh: 0.18; KCNK3 confirm: 109*; KCNK3 noninduced: inactive

Results for CCN(Cc1cccc(OC)c1)CC1CCCN(CCc2cccc(OC)c2)C1 (stereo not drawn) ?
KCNK9 inh: inactive; ANO1 block: inactive; ANO1 activ: inactive; KCNK3 inh: inactive; Kir21 inh: -3

Results for CCOC(=O)Cn1c(=N)n(CCOc2cccc(C)c2)c2ccccc21 ?
ANO1 block: inactive; ANO1 activ: inactive; KCNK3 inh: inactive

What do the screens show for `Cc1onc(-c2ccccc2Cl)c1C(=O)Nc1ccc(-c2nnc3n2CCCCC3)cc1`?
KCNK9 inh: inactive; ANO1 block: inactive; ANO1 activ: inactive; KCNK3 inh: inactive; Kir21 inh: -1.6

What do the screens show for `CC(C)c1ccc(-c2noc(C3CCCN(C(=O)c4ccc(F)cc4F)C3)n2)cc1` (stereo not drawn)?
KCNK9 inh: inactive; ANO1 block: inactive; ANO1 activ: inactive; KCNK3 inh: -9.8*; Kir21 inh: 0.25; KCNK3 confirm: 134*; KCNK3 noninduced: 0.14*

Results for O=C(Nc1ccc2nc(-c3ccco3)[nH]c2c1)c1ccco1 ?
KCNK9 inh: inactive; ANO1 block: inactive; ANO1 activ: inactive; KCNK3 inh: -8.9*; Kir21 inh: -0.34; KCNK3 confirm: 140*; KCNK3 noninduced: inactive

How did N#Cc1ccccc1Sc1ccccc1C(=O)OCc1nnc(-c2ccccc2)o1 do in these assays?
KCNK9 inh: inactive; ANO1 block: inactive; ANO1 activ: inactive; KCNK3 inh: -9.9*; Kir21 inh: -0.73; KCNK3 confirm: 78*; KCNK3 noninduced: inactive

Results for COc1ccc(NC(=O)CN(C)C(=O)c2ccccc2OCC(=O)Nc2cccc(C(F)(F)F)c2)cc1 ?
KCNK9 inh: inactive; ANO1 block: inactive; ANO1 activ: inactive; KCNK3 inh: inactive; Kir21 inh: 0.74

Results for O=C(CNC(=O)N1CC(=O)Nc2ccccc21)NCCc1ccc(Cl)cc1 ?
KCNK9 inh: inactive; ANO1 block: inactive; ANO1 activ: inactive; KCNK3 inh: inactive; Kir21 inh: -1.1

How did Cc1sc2nc(C3CC3)nc(N3CCN(C(=O)c4ccc(Cl)cc4)CC3)c2c1C do in these assays?
KCNK9 inh: inactive; ANO1 block: inactive; ANO1 activ: inactive; KCNK3 inh: -13*; Kir21 inh: -0.29; KCNK3 confirm: 96*; KCNK3 noninduced: 0.15*

Results for CCOc1cc(/C=N/NS(=O)(=O)c2ccccc2)ccc1OS(=O)(=O)c1ccc(C)cc1 ?
KCNK9 inh: inactive; ANO1 block: inactive; ANO1 activ: inactive; KCNK3 inh: -9.4*; Kir21 inh: -3.2; KCNK3 confirm: 102*; KCNK3 noninduced: inactive

Results for Cc1cccc(NS(=O)(=O)c2cccc(C(=O)NCCCN3CCOCC3)c2)c1 ?
KCNK9 inh: inactive; ANO1 block: inactive; ANO1 activ: inactive; KCNK3 inh: inactive; Kir21 inh: -0.8

How did Cn1cnnc1SCC(=O)N1CCc2ccccc21 do in these assays?
KCNK9 inh: inactive; ANO1 block: inactive; ANO1 activ: inactive; KCNK3 inh: inactive; Kir21 inh: -1.9

What do the screens show for `Cc1cccnc1NC(=O)c1ccc2c(c1)NC(=O)C(C)S2` (stereo not drawn)?
KCNK9 inh: inactive; ANO1 block: inactive; ANO1 activ: inactive; KCNK3 inh: inactive; Kir21 inh: 1.3

Results for O=C(NCc1ccccc1)C1=C[C@@H](c2ccccc2)C[C@@H](OCc2ccc(CO)cc2)O1 ?
KCNK9 inh: inactive; ANO1 block: inactive; ANO1 activ: inactive; KCNK3 inh: inactive; Kir21 inh: 1.8

Results for CCCCOC(=O)c1ccc(NC(=O)c2c(N)n(C)c(=O)[nH]c2=O)cc1 ?
KCNK9 inh: inactive; ANO1 block: inactive; Kir21 inh: -1.2

How did CSc1nc(N2CCN(Cc3ccc4c(c3)OCO4)CC2)c2ccccc2n1 do in these assays?
KCNK9 inh: inactive; ANO1 block: inactive; ANO1 activ: inactive; KCNK3 inh: -13*; Kir21 inh: -0.2; KCNK3 confirm: 112*; KCNK3 noninduced: inactive

What do the screens show for `CCc1ccc2c(CN3CCN(S(=O)(=O)c4ccccc4F)CC3)cc(=O)oc2c1`?
ANO1 activ: inactive; KCNK3 inh: inactive

Results for CCOc1ccc(NC(=O)C2CCN(S(C)(=O)=O)CC2)cc1 ?
KCNK9 inh: inactive; ANO1 block: inactive; ANO1 activ: inactive; KCNK3 inh: -9.3*; Kir21 inh: -1.8; KCNK3 confirm: 97*; KCNK3 noninduced: inactive

What do the screens show for `CCOc1ccc(NC(=O)CN(C)C(=O)CCCOc2ccc(Cl)c(C)c2)cc1OCC`?
KCNK9 inh: inactive; ANO1 block: inactive; ANO1 activ: inactive; KCNK3 inh: -9.9*; Kir21 inh: 0.44; KCNK3 confirm: 93*; KCNK3 noninduced: inactive

How did Nc1ccccc1-c1n[nH]c(=S)s1 do in these assays?
ANO1 activ: inactive; KCNK3 inh: inactive

What do the screens show for `CC(C)(C)C(=O)Nc1cccc(-c2nc3ccccc3[nH]2)c1`?
KCNK9 inh: inactive; ANO1 block: inactive; ANO1 activ: inactive; KCNK3 inh: -11*; Kir21 inh: 1.6; KCNK3 confirm: 93*; KCNK3 noninduced: inactive

How did Fc1ccc(-[n+]2nc(Nc3ccccc3)sc2-c2c(Cl)cccc2Cl)cc1 do in these assays?
KCNK9 inh: inactive; ANO1 block: inactive; ANO1 activ: inactive; KCNK3 inh: inactive; Kir21 inh: -2
